From PubChem BioAssay AID504423 (Broad Institute, 2011)
“And” between values parts separate entries of the source, which are not always exact repeats. Equal values may be shown once. The whole screen tested about 340,000 compounds, of which about 260 (0.076%) were called active.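 The calls were made as follows: active = highest replicate inhibition at or above 60% at 9 µM, even if other replicates fall short; inactive = all replicates below 60% inhibition.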 The list comes from a sample in which actives are over-represented; it also holds similar structures and randomly drawn compounds.

Each compound was assayed on Kaposi's sarcoma herpesvirus LANA C-terminal domain (residues 932-1162) DNA binding (assay: inhibitors of KSHV C-LANA binding to DNA, primary screen, biochemical, fluorescence polarization, FAM-LBS DNA, MBP-C-LANA, single point (AID 504423;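 also: 0% = neutral control wells and 100% = 4 µM acridine orange control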)). Details: at 9 µM, active compounds read high.
`CCN(CC(=O)NC(C)C)C(=O)CCNC(=O)c1ccc(Cl)cc1` was tested, and the inhibition was -0.0284% (inactive).
`Cn1c(SCC(=O)N2CCCCC2)nc2c(c1=O)SCC2` was tested, and the inhibition was -1.34% (inactive).
For `CCCCn1nc(C(=O)Nc2ccc(S(=O)(=O)Nc3ncccn3)cc2)c2ccccc2c1=O`, the inhibition was 4.67% (inactive).
With `COc1cccc2c1CCC(NC(C)=O)C2=O` (stereo not given) the inhibition was -1.29% (inactive).
`C=CC1=C(C(=O)O)N2C(=O)[C@@H](NC(=O)/C(=N/OCC(=O)O)c3csc(N)n3)[C@H]2SC1` was tested, and the inhibition was 95.4% (active).
In the case of `c1ccc2c(NC3C4CC5CC(C4)CC3C5)nc(N3CCOCC3)nc2c1` (stereo not given), the inhibition is reported as 0.795% (inactive).
`Cc1nc(C)c2c(c1C(F)(F)F)-c1ccccc1C2(F)F` was tested, and the inhibition was 1.49% (inactive).
For `CCC1OC(c2ccc([N+](=O)[O-])cc2)=Nc2ccccc21` (stereo not given), the inhibition was 1.55% (inactive).
For `Cc1cccn2c(CNCC(C)Oc3cccnc3)c(C(=O)N3CCOCC3)nc12` (stereo not given), the inhibition was -1.19% (inactive).
With `CCNC(=O)COc1cc(C)c(Br)c(C)c1` the inhibition was 0.138% (inactive).
In the case of `COc1ccc(-c2c(C)nn3c(N4CCC(C(=O)N5CCCCC5)CC4)cc(C)nc23)cc1OC`, the inhibition is reported as -1.26% (inactive).
In the case of `CN(C)/C=C(/C(=O)c1ccccc1Cl)S(C)(=O)=O`, the inhibition is reported as 0.122% (inactive).
In the case of `Cc1cc([N+](=O)[O-])nn1CC(=O)Nc1ccc(Cc2ccncc2)cc1`, the inhibition is reported as 0.568% (inactive).
For `CN1CCC2(CC1)NC(=O)NC2=O`, the inhibition was 0.656% (inactive).
`CN(CCOc1ccc(CC2SC(=O)NC2=O)cc1)c1ccccn1` (stereo not given) was tested, and the inhibition was 14.3% (inactive) and -2.59% (inactive).
`Cc1cc2nc(SCCN3CCOCC3)[nH]c2cc1C` was tested, and the inhibition was -0.479% (inactive).
In the case of `Cn1cc(S(=O)(=O)N2CCC(Cc3ccccc3)CC2)c(=O)n(C)c1=O`, the inhibition is reported as 1.59% (inactive).
`O=C(NCCCc1ccccc1)C(=O)c1c[nH]c2ccccc12` was tested, and the inhibition was 1.71% (inactive).
For `CCN(CC)P(=O)(/C(Cl)=C\Nc1c(C)n(C)n(-c2ccccc2)c1=O)N(CC)CC`, the inhibition was -1.51% (inactive).
`O=C(CN1CCN(c2ncccn2)CC1)Nc1ccccc1C(F)(F)F` was tested, and the inhibition was -0.265% (inactive).
In the case of `COc1ccc(/C(=N\O)c2nccc3cc(OC)c(OC)cc23)cc1OC`, the inhibition is reported as 0.0523% (inactive).
In the case of `Cc1ccc(S(=O)(=O)n2oc(=O)c(C3CCCCC3)c2N)cc1`, the inhibition is reported as -3.57% (inactive).
In the case of `CCN(CC(=O)NC1CCS(=O)(=O)C1)S(=O)(=O)c1ccccc1` (stereo not given), the inhibition is reported as -1.52% (inactive).
`CC(C)n1c(NCc2c[nH]c3ccccc23)nc2ccccc21` was tested, and the inhibition was -1.36% (inactive).
For `CC(C(=O)N(C)CC(=O)Nc1ccccc1C(F)(F)F)N1C(=O)c2ccccc2C1=O` (stereo not given), the inhibition was 1.14% (inactive).
For `O=C(CSc1ccsc1[N+](=O)[O-])N1CCCCC1`, the inhibition was 1.32% (inactive).
In the case of `CCC(C)C1(C2CCCC2)NC(=O)NC1=O` (stereo not given), the inhibition is reported as 3.17% (inactive).
For `Cc1cc(C)c(CN2CCN(C(=O)Cn3ccc(NC(=O)OCc4ccccc4)nc3=O)CC2)c(C)c1`, the inhibition was 1.66% (inactive).
With `O=C(O)CCn1c(SCc2cc(=O)n3ccccc3n2)nc2ccsc2c1=O` the inhibition was 0.383% (inactive).
In the case of `Cc1ccc(C)c(-n2ccnc2SCC(N)=O)c1`, the inhibition is reported as -0.0657% (inactive).
For `CCCn1c(N)c(C(=O)CSc2nc3ccccc3c(=O)n2-c2ccc(OC)cc2)c(=O)[nH]c1=O`, the inhibition was 0.469% (inactive).
In the case of `CCCCC(CC(C)O)c1n[nH]c(=S)n1-c1ccccc1` (stereo not given), the inhibition is reported as 0.671% (inactive).
`CCOc1ccc(CN2CCC(n3nccc3NC(=O)C3CC3)CC2)cc1CO` was tested, and the inhibition was 1.61% (inactive).
`CCOc1ccccc1N1CCN(C(=O)c2ccc3[nH]c(C)c(C)c3c2)CC1` was tested, and the inhibition was -1.79% (inactive).
`CSc1nc(-c2ccccc2)nc(C(Cl)Cl)n1` was tested, and the inhibition was 1.16% (inactive).
`c1ccc(CNc2ncnc3[nH]ncc23)cc1` was tested, and the inhibition was -0.81% (inactive).
For `O=S(=O)(c1ccc(-c2ccccc2)cc1)N1CCCC1`, the inhibition was 1.28% (inactive).
`O=C1Nc2cc(C(=O)N3CCC(N4CCCCC4)CC3)ccc2S/C1=C\c1ccccc1` was tested, and the inhibition was -4.28% (inactive).
With `COC(=O)[C@@H](NC(=O)NCc1cccc(OC)c1)C(C)C` the inhibition was 1.36% (inactive).
In the case of `Oc1ccc(-c2nc3ccccc3nc2-c2ccc(O)cc2O)c(O)c1`, the inhibition is reported as 2.95% (inactive).
In the case of `N=C1c2ccccc2-c2ccccc21`, the inhibition is reported as 1.95% (inactive).
`CCC1CCCCN1CCNC(=O)c1[nH]c(C)c(C(C)=O)c1C` (stereo not given) was tested, and the inhibition was 5.48% (inactive).
For `Cc1ccccc1CN1C[C@@H]2C[C@@H](c3cn(C)nc3-c3ccccc3)N3CCC[C@@]23C1=O`, the inhibition was -1.95% (inactive).
`Cc1ccccc1OCC(=O)NNC(=O)c1cc(S(=O)(=O)N(C)C)ccc1N1CCCC1` was tested, and the inhibition was -0.594% (inactive).
With `CCn1c(=S)sc2c(=O)n(CC(=O)Nc3cccc(Br)c3)c(C)nc21` the inhibition was -0.393% (inactive).
In the case of `COc1ccc(C2c3ccc(O)cc3Oc3ncn(CCCO)c(=N)c32)cc1OC` (stereo not given), the inhibition is reported as 90.6% (active).
With `Nc1ccc2nc3c(=O)[nH]c(=S)[nH]c3nc2c1` the inhibition was 81% (active).
`CCCn1c(N)c(C(=O)CSc2nnc(-c3cccnc3)n2-c2ccc(C)cc2C)c(=O)[nH]c1=O` was tested, and the inhibition was 0.224% (inactive).
For `O=c1ccc2c(-c3ccccc3S(=O)(=O)O)c3ccc(O)c(O)c3oc-2c1O`, the inhibition was 101% (active).
For `Cc1ccc(CNC(=O)C(=O)c2cn(CC(=O)N3CCCC3)c3ccccc23)cc1`, the inhibition was 2.35% (inactive).
In the case of `O=C(C[n+]1cc(Br)cc2ccccc21)c1ccc(F)cc1`, the inhibition is reported as 4% (inactive).
`Cc1c(C=O)n(C)n(-c2ccccc2)c1=O` was tested, and the inhibition was 0.314% (inactive).
`COC1=C/C(=C/c2c(N)n3nc(CC(=O)N4CCOCC4)sc3nc2=O)C=CC1=O` was tested, and the inhibition was 32.7% (inactive).
With `CC(C)Cn1c(=O)c2ccccc2n2c(CCC(=O)NCc3ccccn3)nnc12` the inhibition was -0.283% (inactive).
In the case of `COc1cccc(N2CC(NS(=O)(=O)c3ccc(Cl)cc3)CC2=O)c1` (stereo not given), the inhibition is reported as -1.06% (inactive).
In the case of `COC(=O)Cc1c(-c2[nH]c3ccccc3c2CC(=O)OC)[nH]c2ccccc12`, the inhibition is reported as 1.73% (inactive).
For `CCCOc1ccc(Cc2c(O)nc(N)[nH]c2=O)cc1C`, the inhibition was 3.16% (inactive).
`Cc1ccc2c(c1)N(CC(=O)N1CCCc3ccccc31)C(=O)C(C)O2` (stereo not given) was tested, and the inhibition was 2.64% (inactive).
In the case of `O=C(c1ccc(F)cc1)C1CCN(Cc2cn[nH]c2-c2ccccc2)CC1`, the inhibition is reported as 1.59% (inactive).
With `CCC(CC)C(=O)Nc1cc(C(=O)OC)cc(C(=O)OC)c1` the inhibition was -1.15% (inactive).
For `Cn1c(N2CCOCC2)c(C=O)c2ccccc21`, the inhibition was 0.207% (inactive).
With `COc1ccc(CNCCCO)cc1OC` the inhibition was 0.662% (inactive).
With `Clc1ccc(C2=CSC3=Nc4cccc5cccc(c45)N23)cc1` the inhibition was 0.203% (inactive).
`Cc1ccc(OCCNC(=O)c2cccc(S(=O)(=O)N3CCN(Cc4ccccc4)CC3)c2)cc1` was tested, and the inhibition was -0.305% (inactive).
With `COc1ccc(/C=N/NC(=O)Cn2cc(C(F)(F)F)ccc2=O)cc1` the inhibition was 0.0809% (inactive).
`CCOC(=O)C1=C(O)/C(=C/c2ccc(OCC(=O)Nc3ccc(C)cc3)cc2)N=C1C` was tested, and the inhibition was 0.825% (inactive).
In the case of `Clc1ccc(-c2nnc(-c3ccccc3)nc2N2CCSCC2)cc1`, the inhibition is reported as -0.189% (inactive).
`COc1cccc(COC(=O)C2CCN(S(=O)(=O)c3ccc(Cl)cc3)CC2)c1OC` was tested, and the inhibition was 0.51% (inactive).
In the case of `COc1ccc(C2CC(=O)Oc3ccc(C(C)(C)C)cc32)cc1` (stereo not given), the inhibition is reported as -0.823% (inactive).
With `CCN1C[C@@H]2[C@@H]3C(=O)N(C)C(=O)[C@@H]3[C@](C)(C1=O)N2C(=O)c1ccccc1` the inhibition was -2.13% (inactive).
